# Experimental data reported in the supplement of paper PMC8728848.
# This excerpt belongs to a sample that is enriched for the strongest signals.
# What was measured:
# Experiment in all cases: glycan array binding signal (z-score within array); higher = stronger binding
# Details in all cases: glycan notation: IUPAC condensed, linker removed
# Fuc(a1-2)Gal(b1-3)GlcNAc = target: Fuc(a1-2)Gal(b1-3)GlcNAc
# Outline: (§1)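 Columns mapping to the same glycan were averaged after glycan names were converted to IUPAC-condensed notation. The data come from 3228 arrays in the Consortium for Functional Glycomics database, limited to those with an available protein sequence. Binding is reported as a within-array Z-score averaged across arrays of one protein sequence and across linkers.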
# [1] = target: Fuc(a1-2)Gal(b1-4)[Fuc(a1-3)]GlcNAc(b1-3)Gal(b1-4)[Fuc(a1-3)]GlcNAc
# Outline: as §1
# [2] = target: Fuc(a1-3)[Gal(b1-4)]GlcNAc(b1-3)Gal(b1-3)[Fuc(a1-4)]GlcNAc
# Outline: as §1
# [3] = target: Fuc(a1-3)[Gal3S(b1-4)]Glc6S
# Outline: as §1
# Gal(b1-3)GalNAc = target: Gal(b1-3)GalNAc
# Outline: as §1
# [4] = target: Gal(b1-4)GlcNAc(b1-2)Man(a1-3)[Gal(b1-4)GlcNAc(b1-2)Man(a1-6)]Man(b1-4)GlcNAc(b1-4)GlcNAc
# Outline: as §1
# [5] = target: Gal(b1-4)GlcNAc(b1-3)Gal(b1-4)[Fuc(a1-3)]GlcNAc(b1-3)Gal(b1-4)[Fuc(a1-3)]GlcNAc
# Outline: as §1
# [6] = target: Gal(b1-4)GlcNAc(b1-3)[GlcNAc(b1-6)]Gal(b1-4)GlcNAc
# Outline: as §1
# [7] = target: Gal(b1-4)GlcNAc(b1-6)[Gal(b1-3)]GalNAc
# Outline: as §1
# [8] = target: Gal3S(b1-4)[Fuc(a1-3)]Glc
# Outline: as §1
# Gal4S6S(b1-4)GlcNAc = target: Gal4S6S(b1-4)GlcNAc
# Outline: as §1
# Glc(a1-6)Glc(a1-6)Glc = target: Glc(a1-6)Glc(a1-6)Glc
# Outline: as §1
# GlcA(b1-6)Gal = target: GlcA(b1-6)Gal
# Outline: as §1
# [9] = target: Man(a1-2)Man(a1-3)[Man(a1-2)Man(a1-6)]Man(a1-6)[Man(a1-2)Man(a1-2)Man(a1-3)]Man
# Outline: as §1
# [10] = target: Man(a1-2)Man(a1-6)[Man(a1-3)]Man(a1-6)[Man(a1-2)Man(a1-2)Man(a1-3)]Man(b1-4)GlcNAc(b1-4)GlcNAc
# Outline: as §1
# Man(a1-3)[Man(a1-6)]Man = target: Man(a1-3)[Man(a1-6)]Man
# Outline: as §1
# [11] = target: Neu5Ac(a2-3)Gal(b1-3)GalNAc(b1-4)[Neu5Ac(a2-3)]Gal(b1-4)Glc
# Outline: as §1
# [12] = target: Neu5Ac(a2-3)Gal(b1-4)GlcNAc(b1-3)Gal(b1-3)GlcNAc
# Outline: as §1
# [13] = target: Neu5Ac(a2-3)Gal(b1-4)[Fuc(a1-3)]GlcNAc(b1-3)Gal
# Outline: as §1
# [14] = target: Neu5Ac(a2-3)[GalNAc(b1-4)]Gal(b1-4)Glc
# Outline: as §1
# [15] = target: Neu5Ac(a2-6)Gal(b1-4)GlcNAc(b1-2)Man(a1-3)[GlcNAc(b1-2)Man(a1-6)]Man(b1-4)GlcNAc(b1-4)GlcNAc
# Outline: as §1
# [16] = target: Neu5Ac(a2-6)GalNAc(b1-4)GlcNAc
# Outline: as §1
binder,measurement,setting,value
"RfpB (Mycobacterium tuberculosum), O05594 (protein) MAAGLVTASMSLSTAVAHAGPSPNWDAVAQCESGGNWAANTGNGKYGGLQFKPATWAAFGGVGNPAAASREQQIAVANRVLAEQGLDAWPTCGAASGLPIALWSKPAQGIKHAGPSPNWDAVAQCESGGNWAANTGNGKYGGLQFKPATWAAFGGVGNPAAASREQQIAVANRVLAEQGLDAWPTCGA",glycan array binding signal (z-score),Fuc(a1-2)Gal(b1-3)GlcNAc,0.352
same,glycan array binding signal (z-score),[1],-0.487
same,glycan array binding signal (z-score),[2],-0.065
same,glycan array binding signal (z-score),[3],2.53
same,glycan array binding signal (z-score),Gal(b1-3)GalNAc,-0.202
same,glycan array binding signal (z-score),[4],-0.1
same,glycan array binding signal (z-score),[5],9.72
same,glycan array binding signal (z-score),[6],2.74
same,glycan array binding signal (z-score),[7],-0.262
same,glycan array binding signal (z-score),[8],-0.568
same,glycan array binding signal (z-score),Gal4S6S(b1-4)GlcNAc,0.03
same,glycan array binding signal (z-score),Glc(a1-6)Glc(a1-6)Glc,-0.239
same,glycan array binding signal (z-score),GlcA(b1-6)Gal,-0.284
same,glycan array binding signal (z-score),[9],-0.097
same,glycan array binding signal (z-score),[10],-0.426
same,glycan array binding signal (z-score),Man(a1-3)[Man(a1-6)]Man,9.95
same,glycan array binding signal (z-score),[11],4.02
same,glycan array binding signal (z-score),[12],-0.23
same,glycan array binding signal (z-score),[13],-0.07
same,glycan array binding signal (z-score),[14],-0.524
same,glycan array binding signal (z-score),[15],-0.499
same,glycan array binding signal (z-score),[16],-0.639
